The source of these data is ChEMBL document CHEMBL5598561, “ASAP - In vitro binding kinetics” (2024).

For the experiment, the target named is Nonstructural protein 3 (Zika virus) (UniProt A0A024AXB9). The following applies: PRVABC59, Concentration 10.0 uM.
Nonstructural protein 3 (Zika virus), sequence (A0A024AXB9 as listed by the source): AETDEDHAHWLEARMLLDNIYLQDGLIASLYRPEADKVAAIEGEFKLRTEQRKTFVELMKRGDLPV

For `Cc1cc(C(=O)Nc2ccc3c(c2)CNC3)c2cn[nH]c2c1`, the pKD (commonly −log10 of the KD, conventionally taken in molar units) by setting is: (Immobilization level 10000.0 pg/mm2, Rmax 20.0 pg/mm2, ka 694418.255 M-1s-1, kd 0.431 1/s) 6.21; (Immobilization level 12000.0 pg/mm2, Rmax 39.0 pg/mm2, ka 340621.404 M-1s-1, kd 0.261 1/s) 6.12; (Immobilization level 13000.0 pg/mm2, Rmax 29.0 pg/mm2, ka 572465.277 M-1s-1, kd 0.338 1/s) 6.23.
Consider `O=C(Nc1ccc2c(c1)CNC2)c1ccc(F)c2[nH]ncc12`, for which the negative logarithm of the KD (pKD) reads like this: (Immobilization level 10000.0 pg/mm2, Rmax 1.0 pg/mm2, ka 202467.762 M-1s-1, kd 1.761 1/s) 5.06; (Immobilization level 12000.0 pg/mm2, Rmax 8.0 pg/mm2, ka 155094.955 M-1s-1, kd 1.71 1/s) 4.96; (Immobilization level 13000.0 pg/mm2, ka 200831.038 M-1s-1, kd 1.747 1/s) 5.06.
On to `O=C(Nc1ccc2c(c1)CNC2)c1cc(Cl)cc(C2CC2)c1`, for which the pKD reads like this: (Immobilization level 10000.0 pg/mm2, Rmax 36.0 pg/mm2, ka 451548.811 M-1s-1, kd 1.111 1/s) 5.61; (Immobilization level 12000.0 pg/mm2, Rmax 40.0 pg/mm2, ka 259383.571 M-1s-1, kd 0.558 1/s) 5.67; (Immobilization level 13000.0 pg/mm2, Rmax 32.0 pg/mm2, ka 444846.323 M-1s-1, kd 0.765 1/s) 5.76.
As to `Cc1cccc(CNc2ccc(Cl)cc2C(=O)Nc2ccc3c(c2)CNC3)n1`, the pKD runs as follows: (Immobilization level 10000.0 pg/mm2, Rmax 24.0 pg/mm2, ka 19887.988 M-1s-1, kd 1.214 1/s) 4.21; (Immobilization level 12000.0 pg/mm2, Rmax 8.0 pg/mm2, ka 63837.388 M-1s-1, kd 0.552 1/s) 5.06; (Immobilization level 13000.0 pg/mm2, Rmax 43.0 pg/mm2, ka 14963.881 M-1s-1, kd 1.059 1/s) 4.15.
In the case of `Cc1ccc(C(C)C)c(C(=O)Nc2ccc3c(c2)CNC3)c1`, the pKD stood at 4.43 (Immobilization level 10000.0 pg/mm2, Rmax 25.0 pg/mm2, ka 195679.525 M-1s-1, kd 7.321 1/s); 4.87 (Immobilization level 12000.0 pg/mm2, Rmax 28.0 pg/mm2, ka 382623.73 M-1s-1, kd 5.226 1/s); 4.69 (Immobilization level 13000.0 pg/mm2, Rmax 25.0 pg/mm2, ka 300897.372 M-1s-1).
As to `CCc1ncc(Cl)cc1C(=O)Nc1ccc2c(c1)CNC2`, the pKD reads like this: (Immobilization level 10000.0 pg/mm2, Rmax 18.0 pg/mm2, ka 231152.44 M-1s-1, kd 2.909 1/s) 4.9; (Immobilization level 12000.0 pg/mm2, Rmax 36.0 pg/mm2, ka 247716.147 M-1s-1, kd 2.057 1/s) 5.08; (Immobilization level 13000.0 pg/mm2, Rmax 25.0 pg/mm2, ka 245446.465 M-1s-1, kd 2.231 1/s) 5.04.
`N#CCCNC(=O)[C@H](Nc1ccc2c(c1)CNC2)c1cc(Cl)cc(C2CC2)c1`: the pKD was 6.68 (Immobilization level 10000.0 pg/mm2, Rmax 28.0 pg/mm2, ka 442303.592 M-1s-1, kd 0.092 1/s); 6.58 (Immobilization level 12000.0 pg/mm2, Rmax 54.0 pg/mm2, ka 245042.447 M-1s-1, kd 0.064 1/s); 6.67 (Immobilization level 13000.0 pg/mm2, Rmax 39.0 pg/mm2, ka 364691.558 M-1s-1, kd 0.079 1/s).
Regarding `O=C(Nc1ccc2c(c1)CNC2)c1cc(Br)cc2[nH]c([C@H]3CCOC3)nc12`, the negative-log KD (pKD) runs as follows: (Immobilization level 10000.0 pg/mm2, Rmax 19.0 pg/mm2, ka 727525.444 M-1s-1, kd 0.791 1/s) 5.96; (Immobilization level 12000.0 pg/mm2, Rmax 41.0 pg/mm2, ka 451126.44 M-1s-1, kd 0.431 1/s) 6.02; (Immobilization level 13000.0 pg/mm2, Rmax 27.0 pg/mm2, ka 652953.753 M-1s-1, kd 0.609 1/s) 6.03.
Consider `CC(C)NC(=O)[C@H](Nc1ccc2c(c1)CNC2)c1cc(Cl)cc2[nH]ncc12`, for which the pKD reads like this: (Immobilization level 10000.0 pg/mm2, Rmax 25.0 pg/mm2, ka 625134.982 M-1s-1, kd 0.246 1/s) 6.4; (Immobilization level 12000.0 pg/mm2, Rmax 48.0 pg/mm2, ka 290518.5 M-1s-1, kd 0.198 1/s) 6.17; (Immobilization level 13000.0 pg/mm2, Rmax 30.0 pg/mm2, ka 486694.476 M-1s-1, kd 0.217 1/s) 6.35.
Turning to `CCCN1C(=O)[C@](C#N)(Nc2ccc3c(c2)CNC3)c2ccccc21`, the pKD was found to be 4.63 (Immobilization level 3900.0 pg/mm2, Rmax 21.0 pg/mm2, ka 159960.868 M-1s-1, kd 3.775 1/s); 4.91 (Immobilization level 5500.0 pg/mm2, Rmax 21.0 pg/mm2, ka 193790.134 M-1s-1, kd 2.393 1/s); 4.87 (Immobilization level 12000.0 pg/mm2, Rmax 14.0 pg/mm2, ka 179346.718 M-1s-1, kd 2.44 1/s).
`O=C(Nc1ccc2c(c1)CNC2)c1cc(Cl)nc2[nH]ncc12`: the pKD is, setting by setting: (Immobilization level 10000.0 pg/mm2, Rmax 24.0 pg/mm2, ka 257771.158 M-1s-1, kd 2.862 1/s) 4.96; (Immobilization level 12000.0 pg/mm2, Rmax 48.0 pg/mm2, ka 216828.153 M-1s-1, kd 2.008 1/s) 5.03; (Immobilization level 13000.0 pg/mm2, Rmax 31.0 pg/mm2, ka 263772.69 M-1s-1, kd 2.044 1/s) 5.11.
In the case of `O=C(Nc1ccc2c(c1)CNC2)c1cc(Cl)cc(-n2cccc2)c1`, the pKD is, setting by setting: (Immobilization level 10000.0 pg/mm2, Rmax 42.0 pg/mm2, ka 59822.118 M-1s-1, kd 0.636 1/s) 4.97; (Immobilization level 12000.0 pg/mm2, Rmax 78.0 pg/mm2, ka 29884.208 M-1s-1, kd 0.167 1/s) 5.25; (Immobilization level 13000.0 pg/mm2, Rmax 57.0 pg/mm2, ka 51449.064 M-1s-1, kd 0.399 1/s) 5.11.
As to `CC(C)c1cc(Br)cc(C(=O)Nc2ccc3c(c2)CNC3)c1`, the pKD by setting is: (Immobilization level 10000.0 pg/mm2, Rmax 17.0 pg/mm2, ka 881880.966 M-1s-1, kd 1.212 1/s) 5.86; (Immobilization level 12000.0 pg/mm2, Rmax 74.0 pg/mm2, ka 247931.968 M-1s-1, kd 0.872 1/s) 5.45; (Immobilization level 13000.0 pg/mm2, Rmax 30.0 pg/mm2, ka 643252.953 M-1s-1, kd 1.046 1/s) 5.79.
Take `CC(C)c1nc2c(C(=O)Nc3ccc4c(c3)CNC4)cc(Br)cc2[nH]1`: the pKD worked out at 6.06 (Immobilization level 10000.0 pg/mm2, Rmax 28.0 pg/mm2, ka 451108.713 M-1s-1, kd 0.396 1/s); 5.81 (Immobilization level 12000.0 pg/mm2, Rmax 37.0 pg/mm2, ka 197303.267 M-1s-1, kd 0.307 1/s); 5.94 (Immobilization level 13000.0 pg/mm2, Rmax 31.0 pg/mm2, ka 315714.539 M-1s-1, kd 0.366 1/s).
On to `NCCCCc1ccc(NC(=O)c2cc(Cl)cc3[nH]ncc23)cc1`, for which the negative logarithm of the KD (pKD) runs as follows: (Immobilization level 10000.0 pg/mm2, Rmax 4.0 pg/mm2, ka 200640.001 M-1s-1, kd 1.917 1/s) 5.02; (Immobilization level 12000.0 pg/mm2, Rmax 9.0 pg/mm2, ka 275409.297 M-1s-1, kd 4.372 1/s) 4.8; (Immobilization level 13000.0 pg/mm2, Rmax 11.0 pg/mm2, ka 186293.866 M-1s-1, kd 4.24 1/s) 4.64.
`NCCc1ccc(NC(=O)c2cc(Cl)cc3[nH]ncc23)cc1`: the pKD turned out to be 4.63 (Immobilization level 10000.0 pg/mm2, Rmax 37.0 pg/mm2, ka 181570.157 M-1s-1, kd 4.215 1/s); 4.83 (Immobilization level 12000.0 pg/mm2, Rmax 45.0 pg/mm2, ka 212645.467 M-1s-1, kd 3.181 1/s); 4.82 (Immobilization level 13000.0 pg/mm2, Rmax 31.0 pg/mm2, ka 239123.399 M-1s-1, kd 3.643 1/s).
With `C[C@H]1Oc2c(cccc2C(=O)Nc2ccc3c(c2)CNC3)NC1=O`, the pKD reads like this: (Immobilization level 10000.0 pg/mm2, Rmax 20.0 pg/mm2, ka 247912.445 M-1s-1, kd 2.654 1/s) 4.97; (Immobilization level 12000.0 pg/mm2, Rmax 35.0 pg/mm2, ka 236689.654 M-1s-1, kd 1.809 1/s) 5.12; (Immobilization level 13000.0 pg/mm2, Rmax 26.0 pg/mm2, ka 250555.254 M-1s-1, kd 1.96 1/s) 5.11.
With `O=C(Nc1ccc(C2CNC2)cc1)c1cc(Cl)cc2[nH]ncc12`, the pKD worked out at 5.12 (Immobilization level 10000.0 pg/mm2, Rmax 37.0 pg/mm2, ka 291088.891 M-1s-1, kd 2.184 1/s); 5.12 (Immobilization level 12000.0 pg/mm2, Rmax 69.0 pg/mm2, ka 224213.878 M-1s-1, kd 1.69 1/s); 5.3 (Immobilization level 13000.0 pg/mm2, Rmax 34.0 pg/mm2, ka 337518.302 M-1s-1, kd 1.709 1/s).
With `CN1Cc2ccc(NC(=O)c3cc(Cl)cc4[nH]ncc34)cc2C1`, the pKD was 5.77 (Immobilization level 10000.0 pg/mm2, Rmax 20.0 pg/mm2, ka 391825.056 M-1s-1, kd 0.668 1/s); 5.67 (Immobilization level 12000.0 pg/mm2, Rmax 38.0 pg/mm2, ka 177362.143 M-1s-1, kd 0.381 1/s); 5.76 (Immobilization level 13000.0 pg/mm2, Rmax 24.0 pg/mm2, ka 298987.187 M-1s-1, kd 0.52 1/s).
In turn, `O=C(NC[C@H]1CCCO1)[C@H](Nc1ccc2c(c1)CNC2)c1cc(Cl)cc(C2CC2)c1` displayed a pKD (Immobilization level 10000.0 pg/mm2, Rmax 42.0 pg/mm2, ka 577169.922 M-1s-1, kd 0.179 1/s) of 6.51; a pKD (Immobilization level 12000.0 pg/mm2, Rmax 59.0 pg/mm2, ka 295597.466 M-1s-1, kd 0.112 1/s) of 6.42; a pKD (Immobilization level 13000.0 pg/mm2, Rmax 62.0 pg/mm2, ka 409256.138 M-1s-1, kd 0.153 1/s) of 6.43.
